Laboratory results from ChEMBL document CHEMBL3988442, “University of Dundee, Small-Polar-MMV Screening Library” (2021).
Out of some 66,000 compounds screened, about 960 (1.5%) showed an effect of 50% or more. The sample as a whole holds a higher share of strong results than the screen did.

Tested on: Trypanosoma brucei
Assay: Trypanosoma brucei 72 hour study
Type: functional, organism-based
Set-up: scale not given: in the data most compounds retested in dose-response had high values

COc1c(C2CCCN2C(=O)c2ccc(O)nc2)c(C)nn1C (stereo not given)
Percent Effect (10 µM): -34.15%

COCCCN1CC2(CCN(C(=O)c3ncc(F)cc3F)CC2)CC1=O
Percent Effect (30 µM, 30.03 µM): -16.91%

Cl.O=C(NCc1ccc(F)cc1)N1CCN(CC(O)C2CC2)CC1 (stereo not given)
Percent Effect (30.3 µM, […]): 2.371%

Cc1nc[nH]c1CN1CCc2nc3scc(C)c3c(=O)n2CC1.Cl
Percent Effect (30.3 µM, […]): -39.02%

Fc1cccc(Oc2nccnc2C2CCN(C3CCOCC3)CC2)c1
Percent Effect (30.3 µM, […]): -17.84%

CCn1nc(C)c(CN(CCCOC)Cc2ccccn2)c1C.O=C(O)CC(O)(CC(=O)O)C(=O)O
Percent Effect (30.3 µM, […]): -0.7195%

Cn1cc(CN2CCC3(CC2)NC(=O)CC3c2ccncc2)cn1.O=C(O)C(F)(F)F.O=C(O)C(F)(F)F (stereo not given)
Percent Effect (30 µM, 30.03 µM): 47.38%

COc1ccc(S(=O)(=O)N2CCOC(Cn3ccnc3)C2)cc1.Cc1ccc(S(=O)(=O)O)cc1 (stereo not given)
Percent Effect (30.3 µM, […]): -20.84%

CCc1ncc(C(=O)NCCN(C)S(C)(=O)=O)cn1
Percent Effect (30 µM, 30.03 µM): 1.892%

CN(CCNC(=O)c1cnc(-c2ccccc2)nc1)S(C)(=O)=O
Percent Effect (30 µM, 30.03 µM): 23.88%

CN(CCNC(=O)c1cnc(-c2ccncc2)nc1)S(C)(=O)=O
Percent Effect (30 µM, 30.03 µM): 61.08%

CN(C)C(=O)NCc1cc(=O)n2c(n1)CN(Cc1ccoc1)CCC2.O=C(O)C(F)(F)F
Percent Effect (30 µM, 30.03 µM): -46.36%

Cc1nc(CN(C)C2CCN(CCn3cc(C#N)cn3)C2)no1 (stereo not given)
Percent Effect (30.3 µM, […]): -2.287%

Cc1cccc(OCCC(=O)N(C)CC(C)C#N)c1C (stereo not given)
Percent Effect (30 µM, 30.03 µM): 9.501%

Cc1cccc(OCCC(=O)N(C)CCNS(C)(=O)=O)c1C
Percent Effect (30 µM, 30.03 µM): 57.14%

Cc1cccc(OCCC(=O)N(C)CCC#N)c1C
Percent Effect (30 µM, 30.03 µM): 43.96%

COc1ccc(-n2cccn2)cc1S(=O)(=O)N1C[C@H](C2CC2)[C@@H](N)C1
Percent Effect (30 µM, 30.03 µM): 27.88%

Cc1ccc(-n2cccn2)cc1S(=O)(=O)N1C[C@@H]2CC[C@H](C1)N(C)C2
Percent Effect (30 µM, 30.03 µM): 75.01%

Cc1ccc(-n2cccn2)cc1S(=O)(=O)N1C[C@H](C2CC2)[C@@H](N)C1
Percent Effect (30 µM, 30.03 µM): 17.94%

COc1ccc(N2Cc3nc(=O)n(C(C)C)n3C2=O)cc1
Percent Effect (30 µM, 30.03 µM): -34%

CCN1CC2(CC1=O)CN(Cc1ccncc1)CCN(C(=O)C(C)C)C2.O=C(O)C(F)(F)F.O=C(O)C(F)(F)F (stereo not given)
Percent Effect (30 µM, 30.03 µM): -22.83%

O=C(NCc1nnc2n1CCC2)N1CCC2(CCCCC2)CC1
Percent Effect (30.3 µM, […]): -3.097%

O=C(NCCc1nnc2n1CCCCC2)N1CCC2(CCCC2)CC1
Percent Effect (30.3 µM, […]): 99.8%

O=C(NCCc1nnc2n1CCC2)N1CCC2(CCCCC2)C1
Percent Effect (30.3 µM, […]): -13.71%

O=C(C1CCOCC1)N1CCc2ncc(CN3CCCC3)n2CC1.O=C(O)C(F)(F)F
Percent Effect (30.3 µM, […]): -192.2%

COc1cccc(-c2nc(C)c(C(=O)N[C@@H](CC(C)C)C(=O)O)s2)c1
Percent Effect (30 µM, 30.03 µM): -38.77%

CNC(=O)C(CC(C)C)NC(=O)c1cccc(-c2n[nH]c(C)n2)c1 (stereo not given)
Percent Effect (30.3 µM, […]): -198.3%

CNC(=O)C(CC(C)C)NC(=O)c1cccc(-c2nc(C)cs2)c1 (stereo not given)
Percent Effect (30.3 µM, […]): 71.45%

NC(=O)NCC(=O)N1C[C@H]2CC[C@@H]1CN(Cc1cscn1)C2
Percent Effect (30 µM, 30.03 µM): -50.24%

CN(C)[C@@H]1CCN(CC2CC2)[C@H]1Cc1cnn(C)c1.O=C(O)C(F)(F)F.O=C(O)C(F)(F)F
Percent Effect (30.3 µM, […]): -399.8%

COc1ccc2[nH]cc(-c3ccnc(N4CCC(C)CC4)n3)c2c1
Percent Effect (30.3 µM, […]): 23.49%

O=c1[nH]c(-c2ccncc2)ncc1-c1ccnc(NC2CCCCC2)n1
Percent Effect (30.3 µM, […]): -18.66%

COc1ccc2[nH]cc(-c3ccnc(NC4CCCC4)n3)c2c1
Percent Effect (30.3 µM, […]): 82.65%

COCCN1CCC2(CCC(=O)N2Cc2csc(C)n2)CC1.O=C(O)C(F)(F)F.O=C(O)C(F)(F)F
Percent Effect (30.3 µM, […]): -13.8%

CC(=O)N1[C@@H](C(=O)NCC2CC2)C[C@@H]2CN(Cc3nccs3)C[C@@H]21.O=C(O)C(F)(F)F
Percent Effect (30.3 µM, […]): -16.07%

COc1cc(C(=O)N(CCC#N)Cc2ccccn2)cc(OC)c1C
Percent Effect (30 µM, 30.03 µM): 4.832%

COc1cc(C(=O)N(CCC#N)Cc2ccccn2)ccc1C
Percent Effect (30 µM, 30.03 µM): 33.36%

Cc1ccc(C(=O)N(CCC#N)Cc2ccccn2)cc1C
Percent Effect (30 µM, 30.03 µM): 52.21%

Cc1cnn(C2CCCN(C(=O)c3ccc(-n4cccn4)nc3)C2)c1 (stereo not given)
Percent Effect (30.3 µM, […]): -2.436%
Percent Effect (10 mM, 10 mM as filed; unlikely as a test dose): -29.12%

O=C(O)C(F)(F)F.O=C1CCCN1Cc1nnn2c1CN(c1cccnc1)CCC2
Percent Effect (30.3 µM, […]): -14.81%

Cc1ccc(CN2Cc3c(C(=O)N4CCCC4)nn(C)c3C2)s1.O=C(O)C(F)(F)F
Percent Effect (30 µM, 30.03 µM): -54.81%

CN(C)Cc1nnn2c1CN(Cc1cccnc1)CCC2.O=C(O)C(F)(F)F.O=C(O)C(F)(F)F.O=C(O)C(F)(F)F
Percent Effect (30 µM, 30.03 µM): -10.93%

Cc1cc(C)n(-c2ccccc2NC(=O)NCCCN(C)S(C)(=O)=O)n1
Percent Effect (30 µM, 30.03 µM): -25.36%

Cc1nn(-c2ccccc2)c2c1C(c1ccc(C(=O)O)cc1)CC(=O)N2 (stereo not given)
Percent Effect (30 µM, 30.03 µM): 16.38%
